Experimental data from PubChem BioAssay (NCATS).
Inconclusive results are not listed. The source made the active and inactive calls.

Assay: qHTS for identification of novel therapeutic agents for treatment of microphthalmiaassociated transcription factor (MiT) renal cell carcinoma (RCC) (AID 1963991)
Conditions: CellTiter-Glo, 48 h; for Potency: active = Z-AUC below -0.8 in all three lines; for z-score: stronger effect = lower value
Text: PI: Marston Linehan Ph.D.
Urologic Oncology Branch, Center for Cancer Research (CCR)
National Cancer Institute (NCI), National Institute of Health (NIH), Bethesda, Maryland
MiT-Renal Cell Carcinoma (RCC) is characterized by genomic translocations involving microphthalmia-associated transcription factor (MiT) family members TFE3, TFEB, or MITF. MiT-RCC represents a specific subtype of sporadic RCC that is predominantly seen in young patients and can present with heterogeneous histological features making diagnosis challenging. Moreover, the disease biology of this aggressive cancer is poorly understood and there is no accepted standard of care therapy for patients with advanced disease. Tumor-derived cell lines have been established from human TFE3-RCC providing useful models for preclinical studies. TFE3-RCC tumor derived cell lines and their tissues of origin were characterized by IHC and gene expression analyses. An unbiased high-throughput drug screen was performed to identify novel therapeutic agents for treatment of MiT-RCC. Potential therapeutic candidates were validated in in vitro and in vivo preclinical studies. Mechanistic assays were conducted to confirm the on-target effects of drugs. The results of a high-throughput small molecule drug screen utilizing three TFE3-RCC tumor-derived cell lines identified five classes of agents with potential pharmacological efficacy, including inhibitors of phosphoinositide-3-kinase (PI3K) and mechanistic target of rapamycin (mTOR), and several additional agents, including the transcription inhibitor Mithramycin A. Upregulation of the cell surface marker GPNMB, a specific MiT transcriptional target, was confirmed in TFE3-RCC and evaluated as a therapeutic target using the GPNMB-targeted antibody-drug conjugate CDX-011. […] The results of the high-throughput drug screen and validation studies in TFE3-RCC tumor-derived cell lines have provided in vitro and in vivo preclinical data supporting the efficacy of the PI3K/mTOR inhibitor.
SEQUENCE No. (e.g., 1, 2, 3, etc.); […] (e.g., Cells, Incubation, Reagent, etc.); VALUE; DESCRIPTION.
1; Cells; 3 uL; white, solid-bottom Grenier assay plate.
2; Compounds; 23 nL; Kalypsis pin-tool (Wako USA).
3; Incubation; 48 hr; 37 C, 5% CO2, 95% humidity.
4; Reagent; 3 uL; CellTiter-Glo reagent (Promega).
5; Incubation; 15 min; room temperature.
6; Detection; Luminescence; ViewLux plate reader (PerkinElmer).
NOTES (numbers refer to Sequence numbers above)
1. Quantitative high-throughput screening (qHTS) of 1912 pharmacologically defined small molecule compounds was conducted on three TFE3-fusion cell lines bearing three different fusion partners (UOK109, UOK124, UOK145). Briefly, 500 cells in complete growth media were plated into white, solid-bottom, 1536-well tissue culture treated plates (Grenier Cat. 789173-F) using a Multidrop Combi cassette dispenser.
2. Twenty-three nanoliter of 1912 pharmacologically defined small molecule compounds of the NCATS Mechanism Interrogation PlatE (MIPE) version 4.0 were added to each assay plate using a Pintool Dispenser (Wako) equipped with 1536 pin head.
3. Plates were covered with stainless steel gasketed lids and incubated for 48 hours at standard cell culture conditions.
4. Viability was assessed by adding 3uL of CellTiter-Glo detection reagent (Promega).
5. Plates were covered with gasket lids and incubated for 15 minutes at room temperature.
6. Luminescence was measured on a ViewLux plate reader (PerkinElmer). Post-screen data processing used DMSO controls as 100% viability and empty wells as 0% viability and dose response curve fitting was done for all 11 concentrations for each compound.

[1] = TFE3-RCC UOK109 viability, measured here: UOK109 Z-AUC
[2] = TFE3-RCC viability, measured here: UOK124 Z-AUC
[3] = TFE3-RCC viability, measured here: UOK145 Z-AUC
Potency is read from the fitted curve at half-maximal effect.

SMILES	Potency (TFE3-RCC UOK109 viability)	z-score [1]	z-score [2]	z-score [3]
CC(C)(O)c1cc2nc(-c3cnc(N)nc3)nc(N3CCOCC3)c2s1	33.2 nM (active)	-2.49	-0.824	-2.51
O=C(Cc1ccc(-c2ccc(OCCN3CCOCC3)cc2)cn1)NCc1ccccc1	148 nM (active)	-1.65	-2.5	-1.24
CS(=O)(=O)N1CCN(Cc2cc3nc(-c4cccc5[nH]ncc45)nc(N4CCOCC4)c3s2)CC1	105 nM (active)	-1.55	-1.58	-1.5
CC(C)c1cc(C(=O)N2Cc3ccc(CN4CCN(C)CC4)cc3C2)c(O)cc1O	418 nM (active)	-0.923	-0.898	-0.85
CN1CC[C@@H](c2c(O)cc(O)c3c(=O)cc(-c4ccccc4Cl)oc23)[C@@H](O)C1	118 nM (active)	-2.54	-1.53	-2.13
COCCn1c2c([n+](Cc3cnccn3)c1C)C(=O)c1ccccc1C2=O	83.3 nM (active)	-3.55	-3.42	-3.23
COC(=O)Nc1nc2ccc(C(=O)c3ccc(F)cc3)cc2[nH]1	1870 nM (active)	-1.13	-1.2	-0.98
CCn1nnc2c(N3CCOCC3)nc(-c3ccc(NC(=O)Nc4ccc(C(=O)N5CCN(C)CC5)cc4)cc3)nc21	526 nM (active)	-1.28	-1.68	-1.94
COc1c(N2C[C@@H]3CCCN[C@H]3C2)c(F)cc2c(=O)c(C(=O)O)cn(C3CC3)c12	–	0.422	1.3	1.53
COc1cccc(Nc2c(C(N)=O)cnc3c(C)cc(S(=O)(=O)c4cccc(C(=O)N(C)C)c4)cc23)c1	–	1.38	0.911	0.957
O=C(O)[C@H](Cc1c[nH]c2ccccc12)N1C(=O)c2ccccc2C1=O	–	0.59	0.462	0.777
